# PubChem BioAssay
# Activity calls are given as the source filed them.
# Columns and labels:
# [1] = system: Plasmodium falciparum Sir2 (PF13_0152, Sir2A); assay: Plasmodium falciparum Sir2A binding compounds – biochemical, small-molecule microarray, 635 nm fluorescence, primary screen (AID 1098); conditions: fluorescence 635 nm, higher = more signal;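 also: score merges spot fluorescence intensity with its signal-to-noise ratio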
# [2] = probe aDKK1 binding to arrayed compounds – biochemical, biotinylated probe, 635/667 nm fluorescence, primary screen (AID 1099); conditions: small-molecule microarray, higher = more signal;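 also: score merges 667nm spot fluorescence with signal to noise across triplicate slides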
# [3] = probe aCHRDL2 binding to arrayed compounds – biochemical, biotinylated probe, 635/667 nm fluorescence, primary screen (AID 1100); conditions: small-molecule microarray, higher = more signal
# [4] = change in splice reporter luminescence, either direction, cell-based, HEK293, spliceosome inhibition project, primary screen (AID 1101); conditions: HEK293 splicing luciferase reporter, 24 h, higher = more signal, called active from +8 up or from −8 down;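 also: HEK293 cells carrying a splicing-competent luciferase reporter gene; test concentration not given here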
# [5] = target: Fibroblast growth factor 10 (Homo sapiens) (UniProt O15520); assay: compounds binding fibroblast growth factor 10 – biochemical, small-molecule microarray, 635 nm fluorescence, primary screen (AID 1102); conditions: FGF10 binding, fluorescence 635 nm, higher = more signal
# Sequence of Fibroblast growth factor 10 (Homo sapiens) (O15520 whole entry, looked up): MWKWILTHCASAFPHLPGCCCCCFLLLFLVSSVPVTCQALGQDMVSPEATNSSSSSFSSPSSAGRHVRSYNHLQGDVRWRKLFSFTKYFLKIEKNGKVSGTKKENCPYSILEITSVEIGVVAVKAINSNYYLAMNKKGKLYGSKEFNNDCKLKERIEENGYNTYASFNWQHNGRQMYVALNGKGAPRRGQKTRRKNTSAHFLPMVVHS
# [6] = system: glycogen synthase kinase-3 (GSK3A per assay name; protocol says GSK3B); assay: compounds binding glycogen synthase kinase-3 – biochemical, small-molecule microarray, 635 nm fluorescence, GSK3A, primary screen (AID 1103); conditions: fluorescence 635 nm, higher = more signal; also: the record names both GSK3A and GSK3B
# [7] = target: Epidermal growth factor receptor (Homo sapiens) (UniProt P00533); assay: compounds binding epidermal growth factor receptor – biochemical, small-molecule microarray, 635 nm fluorescence, primary screen (AID 1104); conditions: EGFR binding, higher = more signal;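 also: score merges 667 nm emission intensity with spot signal to noise over triplicate slides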
# Sequence of Epidermal growth factor receptor (Homo sapiens) (P00533 whole entry, looked up): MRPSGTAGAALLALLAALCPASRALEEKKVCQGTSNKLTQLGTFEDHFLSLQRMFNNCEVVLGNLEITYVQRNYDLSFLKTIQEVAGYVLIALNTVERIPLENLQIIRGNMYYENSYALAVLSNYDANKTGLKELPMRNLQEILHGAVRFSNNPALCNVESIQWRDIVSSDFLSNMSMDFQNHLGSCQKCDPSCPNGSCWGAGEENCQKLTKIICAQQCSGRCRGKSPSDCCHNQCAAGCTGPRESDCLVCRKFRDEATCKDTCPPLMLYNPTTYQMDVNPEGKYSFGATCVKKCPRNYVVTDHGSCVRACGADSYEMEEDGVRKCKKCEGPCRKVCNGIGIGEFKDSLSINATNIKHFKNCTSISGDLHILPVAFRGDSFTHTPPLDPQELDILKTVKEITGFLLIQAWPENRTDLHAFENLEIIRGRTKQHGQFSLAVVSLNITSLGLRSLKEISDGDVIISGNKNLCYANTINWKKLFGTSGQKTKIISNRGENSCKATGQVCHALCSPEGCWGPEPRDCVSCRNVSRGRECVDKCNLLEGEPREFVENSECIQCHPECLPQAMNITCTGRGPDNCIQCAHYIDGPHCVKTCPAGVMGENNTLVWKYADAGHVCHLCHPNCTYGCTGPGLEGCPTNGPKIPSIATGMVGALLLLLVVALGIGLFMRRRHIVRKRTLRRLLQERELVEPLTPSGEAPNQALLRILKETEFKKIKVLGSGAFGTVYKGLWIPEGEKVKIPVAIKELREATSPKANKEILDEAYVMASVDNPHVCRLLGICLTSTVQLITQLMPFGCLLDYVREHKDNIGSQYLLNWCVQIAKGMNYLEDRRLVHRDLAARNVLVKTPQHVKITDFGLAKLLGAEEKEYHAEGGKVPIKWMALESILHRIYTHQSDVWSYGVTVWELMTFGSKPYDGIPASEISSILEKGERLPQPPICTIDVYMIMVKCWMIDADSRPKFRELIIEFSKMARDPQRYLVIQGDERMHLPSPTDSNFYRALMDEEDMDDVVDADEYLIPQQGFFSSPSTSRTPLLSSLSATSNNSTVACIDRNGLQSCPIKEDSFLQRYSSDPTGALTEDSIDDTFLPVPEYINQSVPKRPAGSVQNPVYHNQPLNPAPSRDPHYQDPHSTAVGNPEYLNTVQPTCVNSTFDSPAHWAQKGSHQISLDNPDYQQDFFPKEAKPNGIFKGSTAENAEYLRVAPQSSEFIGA
# [8] = target: Follistatin-related protein 3 (Homo sapiens) (UniProt O95633); assay: compounds binding follistatin-related protein 3 – biochemical, small-molecule microarray, 635 nm fluorescence, primary screen (AID 1105); conditions: FSTL3 binding, higher = more signal;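 also: score merges emission near 667 nm and signal to noise per printed spot across three slides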
# Sequence of Follistatin-related protein 3 (Homo sapiens) (O95633 whole entry, looked up): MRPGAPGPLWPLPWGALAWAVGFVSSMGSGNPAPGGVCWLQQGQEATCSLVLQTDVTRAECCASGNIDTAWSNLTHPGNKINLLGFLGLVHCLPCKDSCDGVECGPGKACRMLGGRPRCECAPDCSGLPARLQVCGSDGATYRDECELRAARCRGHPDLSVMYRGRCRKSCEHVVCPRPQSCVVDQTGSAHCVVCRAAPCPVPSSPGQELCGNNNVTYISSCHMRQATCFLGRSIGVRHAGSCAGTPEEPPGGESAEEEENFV
# [9] = target: Dickkopf-related protein 1 (Homo sapiens) (UniProt O94907); assay: small molecules binding DKK1 protein – biochemical, small-molecule microarray, 635 nm fluorescence scan, primary screen (AID 1106); conditions: higher = more signal;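 also: score merges emission near 667 nm with signal to noise over three replicate slides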
# Sequence of Dickkopf-related protein 1 (Homo sapiens) (O94907 whole entry, looked up): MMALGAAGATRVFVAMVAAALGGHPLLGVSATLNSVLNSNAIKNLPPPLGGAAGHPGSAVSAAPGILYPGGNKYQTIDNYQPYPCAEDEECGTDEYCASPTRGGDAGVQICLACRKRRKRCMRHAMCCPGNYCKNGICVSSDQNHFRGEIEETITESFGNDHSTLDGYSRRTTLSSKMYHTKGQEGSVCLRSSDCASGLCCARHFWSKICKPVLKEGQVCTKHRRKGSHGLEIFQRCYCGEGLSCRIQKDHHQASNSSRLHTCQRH
# [10] = system: Inhibin beta A chain (activin A); assay: small molecules binding activin A – biochemical, small-molecule microarray, 635 nm fluorescence scan, primary screen (AID 1107); conditions: INHBA, higher = more signal;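 also: mouse activin A protein probed at 4.33 µg/mL on printed slides; score merges bound-protein fluorescence near 667 nm with spot signal-to-noise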
# [11] = system: Human papillomavirus type 1a protein E7 (residues 44-93); assay: small molecules binding HPV E7 44-93 – biochemical, small-molecule microarray, residues 44-93, 635 nm fluorescence, primary screen (AID 1108); conditions: fluorescence 635 nm, higher = more signal;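 also: E7 fragment applied at 1 µg/mL in TBST for 1 h at 4 C; score combines spot fluorescence with its signal to noise ratio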
# [12] = hepatitis C replication reporter changes, two-sided – Huh7 cells, luciferase reporter, HCV replication inhibitor project, primary screen (AID 1109); conditions: Huh7 HCV replicon luciferase reporter, 48 h; higher = more signal;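 also: huh7 hepatoma cells harbouring a luciferase neomycin HCV replicon reporter; luciferase luminescence as measure of HCV replicon replication; test concentration not given here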
# [13] = target: Left-right determination factor 2 (Homo sapiens) (UniProt O00292); assay: small molecules binding LEFTY2 protein – biochemical, small-molecule microarray, 635 nm fluorescence scan, primary screen (AID 1110); conditions: higher = more signal
# Sequence of Left-right determination factor 2 (Homo sapiens) (O00292 whole entry, looked up): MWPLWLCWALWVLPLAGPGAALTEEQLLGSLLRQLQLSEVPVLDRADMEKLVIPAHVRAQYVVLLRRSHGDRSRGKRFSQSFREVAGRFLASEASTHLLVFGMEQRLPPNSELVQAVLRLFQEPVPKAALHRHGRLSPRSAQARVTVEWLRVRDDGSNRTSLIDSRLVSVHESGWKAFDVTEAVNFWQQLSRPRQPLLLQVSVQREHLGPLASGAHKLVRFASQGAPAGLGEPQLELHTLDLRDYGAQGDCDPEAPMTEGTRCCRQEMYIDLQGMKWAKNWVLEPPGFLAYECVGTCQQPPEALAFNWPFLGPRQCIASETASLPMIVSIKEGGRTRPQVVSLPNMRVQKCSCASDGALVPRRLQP
# [14] = target: Calmodulin-1 (Homo sapiens) (UniProt P0DP23); assay: small molecules binding calmodulin-1 with EGTA – biochemical, small-molecule microarray, Cy5-labelled CALM1, profiling panel (AID 1111); conditions: Cy5-CALM1 binding fluorescence, higher = more signal;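 also: labelled calmodulin applied in Tris saline Tween buffer holding calcium plus EGTA and DTT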
# [15] = target: Calmodulin-1 (Homo sapiens) (UniProt P0DP23); assay: small molecules binding Ca-loaded calmodulin-1 – biochemical, small-molecule microarray, Cy5-labelled CALM1, plus calcium, artefact control for SMM control-protein annotation, profiling panel (AID 1112); conditions: Cy5-CALM1 binding fluorescence, higher = more signal;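 also: score merges spot fluorescence with signal to noise from triplicate slides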
# [16] = probe aWnt5a binding to arrayed compounds – biochemical, biotinylated probe, 635/667 nm fluorescence, primary screen (AID 1113); conditions: small-molecule microarray, higher = more signal;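 also: score merges 667 nm fluorescence intensity with signal-to-noise per printed feature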
# [17] = probe aShh binding to arrayed compounds – biochemical, biotinylated probe, 635/667 nm fluorescence, primary screen (AID 1114); conditions: small-molecule microarray, higher = more signal;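 also: probe is biotin-labelled aShh protein from a stem cell growth factor screen; measures binding of labelled protein to compounds printed on the slide; score merges feature fluorescence at 667 nm with signal-to-noise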
# [18] = probe aNog binding to arrayed compounds – biochemical, biotinylated probe, 635/667 nm fluorescence, primary screen (AID 1115); conditions: small-molecule microarray, higher = more signal;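 also: probe is biotinylated aNog protein used at 0.15 µg/mL for 1 h at 4 C; z-score combines 667 nm fluorescence of each spot with its signal to noise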
# [19] = target: Torsin-1A-interacting protein 1 (Homo sapiens) (UniProt Q5JTV8); assay: compound microarray binding of lysate hLAP1 – cell lysate, small-molecule microarray, COS7 lysate, 635/667 nm fluorescence, primary screen (AID 1116); conditions: 635 nm fluorescence, higher = more signal
# Sequence of Torsin-1A-interacting protein 1 (Homo sapiens) (Q5JTV8 whole entry, looked up): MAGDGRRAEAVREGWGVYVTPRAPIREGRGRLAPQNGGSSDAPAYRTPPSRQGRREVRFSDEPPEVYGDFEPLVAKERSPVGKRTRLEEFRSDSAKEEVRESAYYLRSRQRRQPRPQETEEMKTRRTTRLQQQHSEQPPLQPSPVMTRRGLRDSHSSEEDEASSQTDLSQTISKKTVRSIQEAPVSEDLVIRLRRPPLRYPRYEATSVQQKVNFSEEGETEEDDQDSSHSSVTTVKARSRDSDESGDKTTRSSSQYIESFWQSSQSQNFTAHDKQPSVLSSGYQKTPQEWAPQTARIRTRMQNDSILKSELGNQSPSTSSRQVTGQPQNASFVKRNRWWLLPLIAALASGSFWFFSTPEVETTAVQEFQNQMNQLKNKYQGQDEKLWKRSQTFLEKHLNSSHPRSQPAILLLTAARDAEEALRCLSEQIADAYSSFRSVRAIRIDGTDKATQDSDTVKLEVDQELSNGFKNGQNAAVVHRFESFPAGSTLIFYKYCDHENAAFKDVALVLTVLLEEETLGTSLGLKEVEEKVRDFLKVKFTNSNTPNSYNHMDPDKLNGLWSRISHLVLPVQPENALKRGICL
# [20] = target: Alpha-bungarotoxin (Bungarus multicinctus) (UniProt P60615); assay: compounds binding labelled alpha-BTX control protein – biochemical, small-molecule microarray, Alexa647 label, 635/667 nm fluorescence, artefact control for SMM control protein annotation, profiling panel (AID 1117); conditions: alpha-BTX-A647 binding fluorescence, higher = more signal
# Sequence of Alpha-bungarotoxin (Bungarus multicinctus) (P60615 whole entry, looked up): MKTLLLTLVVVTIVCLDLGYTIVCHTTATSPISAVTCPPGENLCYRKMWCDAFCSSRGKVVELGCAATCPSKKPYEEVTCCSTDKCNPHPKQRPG
SMILES,composite z-score [1],composite z-score [2],composite z-score [3],z-score [4],composite z-score [5],composite z-score [6],composite z-score [7],composite z-score [8],composite z-score [9],composite z-score [10],composite z-score [11],z-score [12],composite z-score [13],composite z-score [14],composite z-score [15],composite z-score [16],composite z-score [17],composite z-score [18],composite z-score [19],composite z-score [20]
C=C(COC)C(=O)CC[C@H](OC(=O)c1ccccc1-c1ccccc1C(=O)O)c1cccc(OCCO)c1,1.74,-0.0615,-0.462,-3.03 (inactive),1.71,0.829,0.397,1.33,1.94,1.01,1.4,-3.1,0.757,3.03,0.733,0.0519,-0.17,0.0519,3.73,-0.151
C=CC[C@@]1(C(=O)NCC(O)CO)N=C(c2ccc(OCCCO)cc2)O[C@@H]1c1ccccc1CN=[N+]=[N-] (stereo not given in full),1.52,-0.0775,1.08,-0.155 (inactive),0.0349,-1.33,-0.83,-0.884,-1.45,0.242,1.43,-1.11,-1.44,0.778,-0.0262,-0.119,0.261,0.824,2.6,0.0177
Cc1ccc(S[C@]2(C(=O)O)CC(=O)N(Cc3ccccc3)[C@@H]2c2ccc(CO)cc2)cc1,-0.844,0.638,0.899,-0.718 (inactive),-0.0355,0.132,-0.289,-0.0951,-0.304,1.04,-0.323,0.764,-1.29,0.321,0.965,-0.172,0.046,-0.0563,-0.257,-0.198
N#Cc1ccc(NN2C(C(O)CCc3ccccc3)C=CC3C(=O)N(c4ccccc4)C(=O)C32)cc1 (stereo not given),0.712,1.18,1.11,-0.474 (inactive),0.25,0.767,-0.164,0.228,0.0048,1.02,-0.317,-0.123,-0.111,1.59,0.0484,0.0785,0.108,-0.428,2.95,0.969
CO[C@]12C=C(Br)[C@@H](C[C@@H]1c1ccccc1)[C@@]1(CO1)C2=O,0.165,-0.301,-0.708,-0.0249 (inactive),0.342,0.497,0.496,0.615,0.791,0.737,-0.468,-2.97,0.36,-0.264,-0.533,-0.0125,-0.0146,0.0256,-0.161,-0.3
O=C(N1CCCCC1)[C@@]1(CCS(=O)(=O)c2ccccc2)N=C(c2ccc(OCCCO)cc2)O[C@H]1c1ccccc1,0.332,0.653,0.896,-0.372 (inactive),1.27,0.811,-0.162,0.598,-0.42,0.356,1.48,-3.07,-0.197,-0.215,-0.688,0.212,0.427,-0.133,1.77,-0.0166
CC[C@H]1C2=C3C(CC[C@H]4C(OC)OC[C@](C)([C@@H]34)N(C(=O)OC(C)(C)C)C2)C(CO)C1CO (stereo not given in full),0.593,1.54,1.6,-0.715 (inactive),0.754,1.16,0.194,1.07,-0.212,0.828,1.37,-0.996,0.221,2.27,1.38,0.379,-0.349,-0.128,2.23,1.33
O=C1OCCC=C[C@H]2OC34C=CCN(Cc5ccccc5)C(=O)[C@H]3N(CCO)C(=O)[C@@H]4C12 (stereo not given in full),-0.37,-0.273,0.0184,-2.82 (inactive),-0.835,-0.958,-0.844,-0.376,-0.46,1.02,-0.936,-1.23,-0.591,-0.675,0.681,-0.248,-0.276,-0.224,-0.18,-2.01
C=CCNC(=O)[C@@H]1[C@H]2C(=O)O[C@H](c3ccccc3)[C@H](c3ccccc3)N2[C@H](c2ccc(OCCO)cc2)[C@@]12C(=O)N(C(=O)OCCOC)c1ccc(C#CC3(O)CCCCCC3)cc12,1.12,0.342,0.375,-0.929 (inactive),0.325,0.871,0.432,0.702,0.125,1.34,0.692,-2.29,0.507,1.82,1.11,0.0267,0.293,0.166,1.2,1.97
CC/C=C/C(=O)N(C[C@@H]1CCCO1)[C@@H]1CC(C(=O)NCCO)=C[C@H](Oc2c(I)cc(CO)cc2OC)[C@H]1O,-0.251,-0.154,-0.162,-1.44 (inactive),0.541,-0.208,0.0798,-0.434,0.554,0.0756,-0.2,-0.277,0.208,-0.33,0.0262,0.497,0.138,0.124,0.371,0.515
C=CCOC(=O)[C@@H]1[C@H]2C(=O)O[C@H](c3ccccc3)[C@H](c3ccccc3)N2[C@H](c2ccc(OCCOC(=O)[C@H]3C[C@H]4C(=O)N5CCC[C@H]5C(=O)N4[C@H]3c3ccc(O)cc3)cc2)[C@@]12C(=O)Nc1ccccc12,1.04,0.264,0.573,-1.3 (inactive),0.883,1.18,0.689,1.34,0.921,0.668,-0.747,-1.31,0.382,1.27,0.699,0.0047,0.14,0.305,0.87,1.33
COc1cc(Cc2cc3c(c(CCc4ccccc4)n2)[Si](C(C)C)(C(C)C)OC3)cc(OC)c1OC,-0.132,-0.106,-0.471,-0.212 (inactive),0.367,-0.034,0.0831,0.499,0.164,0.679,-0.0207,-2.14,0.131,-0.358,-0.182,-0.156,0.0796,-0.158,-0.214,-0.044
